Screens (PubChem BioAssay)
Compounds with a hit are over-represented: about 4.3% of the library has one in this group of screens.
Peg3 prom inh – Peg3 promoter activity inhibition. HeLa PEG-Prom luciferase reporter, luminescence, overnight. AID 588405. 1.7% of 360,000 active. inhibition, % at 20 µM;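 active = inhibition of at least 50% at 20 µM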
CF NFkB inh – blocks PAF-induced NF-kB reporter in cystic fibrosis cells; AID 588850; inhibition, % at 5 µM; 0.86% of 360,000 active; KKLEB NF-kB-GFP reporter, GFP fluorescence overnight;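 active = at least 50% inhibition at 5 µM, scaled per plate between neutral and stimulator controls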;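 also: PAF is a Pseudomonas aeruginosa culture filtrate used as stimulus; plate controls were PAF-stimulated DMSO wells for no effect and unstimulated DMSO wells for full effect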
KKLEB cytotox – counter-screen for CF NF-kB inhibitors: cytotoxicity; KKLEB CF airway cells viability, ATPlite luminescence, overnight; stronger effect = lower value; cells stimulated with P. aeruginosa culture filtrate; activity change (cytotoxicity), % at 5 µM; 0.36% of 360,000 active; AID 602141;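 active = corrected activity change at or below -50% at 5 µM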
CHOP inhibitor – inhibitors of CHOP induction in ER stress response; AID 2732; inhibition, % at 10 µM; 3.8% of 220,000 active; CHO-K1 CHOP-promoter luciferase, tunicamycin-induced, 15-18 h;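 active = compounds that reduced the stress-induced luciferase reporter signal by more than about 70% of percent inhibition, limit read from the data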;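 also: 0% = tunicamycin plus vehicle and 100% = wells without tunicamycin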
HIF-2a inh – blocks HIF-2a reporter activity. 786-0 RCC cells HIF-2a reporter, luciferase luminescence, overnight. inhibition, % at 18.8 µM. 0.72% of 360,000 active. AID 624352;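 active = inhibition of the luminescence signal of 40% or more relative to plate controls, in a single-dose primary screen at 18.75 µM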
MITF TRPM1 inh – inhibitors of MITF-driven TRPM1 promoter in melanoma cells | SK-MEL-5 TRPM1 promoter luciferase, 24 h | inhibition, % at 12.5 µM | 0.83% of 330,000 active;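 active = mean inhibition across replicates of 60% or more, whatever share of single replicates reaches that level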
* hit, by the source's call; ? = inconclusive; . = no result given.

SMILES | Peg3 prom inh | CF NFkB inh | KKLEB cytotox | CHOP inhibitor | HIF-2a inh | MITF TRPM1 inh
CCCCCCSc1ncc(C#N)c(N)n1 | -86 | 10 | -8 | 84* | -88 | -17
CCN(C[C@H]1N[C@@](CC)(C(=O)OC)[C@H]2C(=O)N(C)C(=O)[C@@H]12)C(=O)Nc1ccccc1 | 4 | 16 | 0 | . | -1 | -3
Nn1cnnc1N/N=C/c1ccc(Cl)c([N+](=O)[O-])c1 | 5 | 9 | 2 | 7 | 11 | 12
Cc1ccc(N2C(=S)N=C(Nc3ccccc3C)C23CCOC(C)(C)C3)cc1 (stereo unspecified) | 13 | -5 | 3 | 84* | 20 | 2
O=C(O)CCCN1C(=O)/C(=C\C(Cl)=C\c2ccccc2)SC1=S | 108* | -27 | -13 | . | 94* | 66*
Cc1nc2ccccc2n1CCc1nc2c3ccccc3nc(SCC(=O)NCc3ccco3)n2n1 | 10 | 4 | 1 | 72* | 7 | 5
CSc1nc2cc3c(cc2n1C(=O)c1ccc(C)cc1)OCCO3 | -70 | 2 | -4 | 90* | -115 | -5
COc1ccc(C)cc1N(CC(=O)NC1CCCC1)C(=O)Cn1nnc(-c2ccc(C)o2)n1 | -11 | -4 | 5 | . | -20 | -1
CC1CCCN(S(=O)(=O)c2ccc3[nH]c4c(c3c2)CCCC4)C1 (stereo unspecified) | 33 | 21 | -3 | . | 15 | 15
O=C(Nc1ccc(OC(F)F)c(Cl)c1)C(c1ccccc1)c1ccccc1 | 33 | 4 | 4 | 70* | 4 | -9
O=C(Nc1c(-c2ccc3c(c2)OCO3)[nH][nH]c1=O)c1cccc(C(F)(F)F)c1 | 2 | -3 | -3 | . | 9 | .
O=C1NCC(Nc2ccccc2Cl)C(=O)N1 (stereo unspecified) | 0 | 5 | 8 | . | 13 | -15
CCN(c1cccc(C)c1)c1nc2ccsc2c(=O)s1 | 8 | -1 | -3 | 73* | 6 | 4
CC(C)=C1C2CCC1C1C(=O)N(NC(=O)COc3ccc(C(C)(C)C)cc3)C(=O)C21 (stereo unspecified) | 55* | 7 | -3 | 92* | 13 | -4
COc1cccc2c1C(=O)c1c(O)c3c(c(O)c1C2=O)CC(O)(C(=O)CO)CC3OC1CC(N(C)C)C(O)C(C)O1 (stereo unspecified) | 93* | 76* | -37 | . | 38 | 69*
Cc1cc(NC(=O)Cn2nc(-c3ccccc3F)ccc2=O)ccc1-n1cnnn1 | 27 | 5 | 0 | 72* | 15 | 0
CCN(CC)CCCNc1nc2ccccc2[nH]1 | -11 | -26 | 16 | -37 | 5 | 3
CC1=CC(C)(C)Nc2ccc(OC(=O)C(Cc3ccccc3)N3C(=O)c4ccccc4C3=O)cc21 (stereo unspecified) | 4 | 13 | 3 | 28 | 81* | 17
Cc1ccc(-c2cn(S(=O)(=O)c3ccc(C)cc3)nc2N)cc1 | 22 | 5 | -10 | 79* | 19 | 6
O=C1C2ON(c3ccc(Cl)cc3)C(c3ccco3)C2C(=O)N1c1ccccc1 (stereo unspecified) | 22 | 6 | -9 | 74* | 6 | 2
O=C(Cn1[nH]c(=O)c2ccccc2c1=O)NCCN1C(=O)S/C(=C\c2ccccc2)C1=O | 34 | 3 | -20 | . | 13 | 1
Cc1ccccc1CSc1nc2n(n1)C(c1cccs1)C1=C(CCCC1=O)N2 (stereo unspecified) | 22 | 7 | -14 | 78* | 39 | -5
N#Cc1c(Nc2ccccc2)[n+]([O-])c2ccc(Cl)cc2[n+]1[O-] | -34 | -3 | -5 | . | -74 | 72*
Cc1nnc(-c2cccc(Br)c2)c2cn(-c3ccccc3)nc12 | 20 | -68 | 6 | 66 | 11 | 1
CSc1ccc(NC(=O)C2(C)CCN2C(=O)c2sccc2C)cc1 (stereo unspecified) | 11 | 12 | -5 | . | 7 | .
CCOCc1nc2nc(Cl)c(Cl)nc2[nH]1 | -16 | -10 | -3 | . | 10 | .
Cc1cc(C)c(S(=O)(=O)Nc2ccc3c4c(cccc24)CC3)c(C)c1 | 16 | 57* | -34 | 59 | 18 | ?
COCCNc1nc(-c2ccc(Cl)cc2C)c2sccc2n1 | -21 | 28 | -33 | . | -2 | .
CCN(CC)CC(=O)Nc1cccc2c1C(=O)c1ccccc1C2=O | 8 | -51 | -12 | 77* | -14 | 8
Nc1nc(Cl)cc(N2CCCC2)n1 | 16 | -17 | -9 | -17 | 12 | -3
